Structures are written as SMILES.

The first test in a line: EMT-state selective cytotoxicity in co-culture – imaging, PC-3E GFP, TEM4-18 mCherry, primary screen (AID 1345086).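 Further: cells exposed to compound for 72 h before imaging.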 The following applies: PC-3E GFP / TEM4-18 mCherry co-culture, imaging cell counts; measured here: epithelial PC-3E GFP cell survival; at 1 µM.
For the molecule `Nc1nc(N)c2nc(CNc3ccc(C(=O)NC(CCC(=O)O)C(=O)O)cc3)cnc2n1` (centres undefined), the normalised cell number came to 1.01.

In turn, `COC1=C(OC)C(=O)C(C/C=C(\C)CC/C=C(\C)CC/C=C(\C)CC/C=C(/C)CC/C=C(\C)CC/C=C(\C)CC/C=C(\C)CC/C=C(\C)CC/C=C(\C)CCC=C(C)C)=C(C)C1=O` gave a normalised cell number of 0.97. The same measure, in the same setting: to `COC(=O)/C=C/C(=O)OC` belongs 0.84; to `CC(C)=CCC/C(C)=C/CC/C(C)=C/CC/C(C)=C/CC/C(C)=C/CC/C(C)=C/CC/C(C)=C/CC/C(C)=C/CC/C(C)=C/CO`, 0.97. Take `Cc1cc2nc3c(=O)[nH]c(=O)nc-3n(CC(O)C(O)C(O)CO)c2cc1C` (centres undefined): the normalised cell number is 1.14. In turn, `CN[C@@H]1[C@H](O[C@H]2[C@H](O[C@@H]3[C@@H](O)[C@H](O)[C@@H](N=C(N)N)[C@H](O)[C@H]3N=C(N)N)O[C@@H](C)[C@]2(O)C=O)O[C@@H](CO)[C@H](O)[C@H]1O` showed a normalised cell number of 1.28. The molecule `Oc1cc2c(cc1O)C1c3ccc(O)c(O)c3OCC1(O)C2` (centres undefined) returned a normalised cell number of 1.12. For `CCCCS(=N)(=O)CCC(N)C(=O)O` (centres undefined), the normalised cell number came to 0.89.

As for `CC12CCC3c4ccc(O)cc4CCC3C1C[C@H](O)[C@@H]2O` (some centres undefined), the normalised cell number was determined as 0.91. For the molecule `Cc1coc2c1C(=O)C(=O)c1c-2ccc2c1CCCC2(C)C`, the normalised cell number is 0.67.

With `Nc1nc(F)nc2c1ncn2[C@@H]1O[C@H](COP(=O)(O)O)[C@@H](O)[C@@H]1O`, the normalised cell number came out at 0.86. Molecule `CC[C@@]1(O)C(=O)OCc2c1cc1n(c2=O)Cc2cc3cc(O)ccc3nc2-1` had a normalised cell number of 0.31. As for `CC[C@]1(O)CC2CN(CCc3c([nH]c4ccccc34)[C@@](C(=O)OC)(c3cc4c(cc3OC)N(C)[C@H]3[C@@](O)(C(=O)OC)[C@H](OC(C)=O)[C@]5(CC)C=CCN6CC[C@]43[C@@H]65)C2)C1` (some centres undefined), the normalised cell number turned out to be 0.16. For `CC1=C(C(=O)O)N2C(=O)[C@@H](NC(=O)C(N)c3ccccc3)[C@H]2SC1` (some centres undefined), the normalised cell number was found to be 1.06. The same measure, in the same setting: to `C=CC[C@@H]1/C=C(\C)C[C@H](C)C[C@H](OC)[C@H]2O[C@@](O)(C(=O)C(=O)N3CCCC[C@H]3C(=O)O[C@H](/C(C)=C/[C@@H]3CC[C@@H](O)[C@H](OC)C3)[C@H](C)[C@@H](O)CC1=O)[C@H](C)C[C@@H]2OC` belongs 0.77; to `CC(C)(CO)C(O)C(=O)NCCC(=O)NCCSSCCNC(=O)CCNC(=O)C(O)C(C)(C)CO` (centres undefined), 0.82; to `N#CC(c1ccc(Cl)cc1)c1c(Cl)cc(-n2ncc(=O)[nH]c2=O)cc1Cl` (centres undefined), 1.03. `Cc1cc(=O)c(C(=O)N[C@@H](C(=O)N[C@@H]2C(=O)N3C(C(=O)O)=C(CSc4nnnn4C)CSC23)c2ccc(O)cc2)c[nH]1` (some centres undefined) displayed a normalised cell number of 1.24. Regarding `CC(C)NC[C@H](O)COc1cccc2ccccc12`, the normalised cell number was 1. In turn, `COc1ccc(C2Sc3ccccc3N(CCN(C)C)C(=O)C2OC(C)=O)cc1` (centres undefined) yielded a normalised cell number of 0.98.

Turning to `Clc1ccc(CCC(Cn2ccnc2)Sc2c(Cl)cccc2Cl)cc1` (centres undefined), the normalised cell number is 1.26. On the same count and under the same terms, the figure for `COc1ccc2nc3cc(Cl)ccc3c(Nc3cc(CN4CCCC4)c(O)c(CN4CCCC4)c3)c2n1` is 0.83. `CC(=O)NC(CS)C(=O)O` (centres undefined) gave a normalised cell number of 1.24.

In turn, `C[C@]12CCC3c4ccc(O)cc4CCC3C1CCC2=O` (some centres undefined) came in with a normalised cell number of 1.03.

The same test, now with this note: PC-3E GFP / TEM4-18 mCherry co-culture, imaging cell counts; measured here: mesenchymal TEM4-18 mCherry cell survival; at 1 µM.
In the case of `Cc1c(-c2cnccn2)ssc1=S`, the normalised cell number turned out to be 0.98.

On to `CC(NCCc1ccc(O)cc1)C(O)c1ccc(O)cc1` (centres undefined), for which the normalised cell number amounted to 1.05. The molecule `N[C@@H](CC(=O)N1CCn2c(nnc2C(F)(F)F)C1)Cc1cc(F)c(F)cc1F` yielded a normalised cell number of 1.18. On to `CC1(C)CCC[C@]2(C)[C@H]3CC(=O)O[C@]3(C)CC[C@@H]12`, for which the normalised cell number came to 1.19.

In the case of `OC[C@@H](O)[C@@H](O)[C@H](O)[C@@H](O)CO`, the normalised cell number was determined as 1.06. Consider `O=c1ccn([C@@H]2O[C@H](CO)[C@@H](O)[C@H]2O)c(=O)[nH]1`, for which the normalised cell number came out at 0.9. `CC1CC2C3CCC4=CC(=O)C=C[C@]4(C)[C@@]3(F)[C@@H](O)C[C@]2(C)[C@@]1(O)C(=O)CO` (some centres undefined) returned a normalised cell number of 1.37. For the molecule `N#C[C@@H]1C[C@@H]2C[C@@H]2N1C(=O)[C@@H](N)C12CC3CC(CC(O)(C3)C1)C2`, the normalised cell number is 1.19.

`CC(C)(CO)[C@@H](O)C(=O)NCCC(=O)O`: the normalised cell number is 0.88. For `CC(C)C(C)/C=C/C(C)C1CCC2C3=CC=C4CC(O)CCC4(C)C3CCC21C` (centres undefined), the normalised cell number was 0.85. For the molecule `C[C@]12C=CC(=O)C=C1CCC1C2[C@@H](O)C[C@@]2(C)C1CC[C@]2(O)C(=O)COP(=O)(O)O` (some centres undefined), the normalised cell number was 1.15.

Consider `CN(C)CC[C@H](c1ccc(Cl)cc1)c1ccccn1`, for which the normalised cell number stood at 1.28. `CC(C)OC(=O)CCC/C=C\C[C@@H]1[C@@H](/C=C/C(O)COc2cccc(C(F)(F)F)c2)[C@H](O)C[C@@H]1O` (some centres undefined) had a normalised cell number of 1.08. Same read-out and setting: to `C[C@H]1COC2=C1C(=O)C(=O)c1c2ccc2c1CCCC2(C)C` belongs 0.8; to `OC(c1cc(C(F)(F)F)nc2c(C(F)(F)F)cccc12)C1CCCCN1` (centres undefined), 1.1.

`CN1C(C(=O)Nc2ccccn2)=C(O)c2sc(Cl)cc2S1(=O)=O` yielded a normalised cell number of 0.88. On the same count and under the same terms, the figure for `Nc1nc(N)c2nc(CNc3ccc(C(=O)NC(CCC(=O)O)C(=O)O)cc3)cnc2n1` (centres undefined) is 0.96; for `COC1=C(OC)C(=O)C(C/C=C(\C)CC/C=C(\C)CC/C=C(\C)CC/C=C(/C)CC/C=C(\C)CC/C=C(\C)CC/C=C(\C)CC/C=C(\C)CC/C=C(\C)CCC=C(C)C)=C(C)C1=O` it is 1.06; for `COC(=O)/C=C/C(=O)OC` it is 1.04. With `CC(C)=CCC/C(C)=C/CC/C(C)=C/CC/C(C)=C/CC/C(C)=C/CC/C(C)=C/CC/C(C)=C/CC/C(C)=C/CC/C(C)=C/CO`, the normalised cell number is 1.07. Take `Cc1cc2nc3c(=O)[nH]c(=O)nc-3n(CC(O)C(O)C(O)CO)c2cc1C` (centres undefined): the normalised cell number was 1.1.

For the molecule `CN[C@@H]1[C@H](O[C@H]2[C@H](O[C@@H]3[C@@H](O)[C@H](O)[C@@H](N=C(N)N)[C@H](O)[C@H]3N=C(N)N)O[C@@H](C)[C@]2(O)C=O)O[C@@H](CO)[C@H](O)[C@H]1O`, the normalised cell number turned out to be 0.98. Regarding `Oc1cc2c(cc1O)C1c3ccc(O)c(O)c3OCC1(O)C2` (centres undefined), the normalised cell number worked out at 1.18. On to `CCCCS(=N)(=O)CCC(N)C(=O)O` (centres undefined), for which the normalised cell number came out at 0.83. In turn, `CC12CCC3c4ccc(O)cc4CCC3C1C[C@H](O)[C@@H]2O` (some centres undefined) came in with a normalised cell number of 0.89.

As to `Cc1coc2c1C(=O)C(=O)c1c-2ccc2c1CCCC2(C)C`, the normalised cell number is 0.7. `Nc1nc(F)nc2c1ncn2[C@@H]1O[C@H](COP(=O)(O)O)[C@@H](O)[C@@H]1O` registered a normalised cell number of 0.92.

`CC[C@@]1(O)C(=O)OCc2c1cc1n(c2=O)Cc2cc3cc(O)ccc3nc2-1` returned a normalised cell number of 0.29. On to `CC[C@]1(O)CC2CN(CCc3c([nH]c4ccccc34)[C@@](C(=O)OC)(c3cc4c(cc3OC)N(C)[C@H]3[C@@](O)(C(=O)OC)[C@H](OC(C)=O)[C@]5(CC)C=CCN6CC[C@]43[C@@H]65)C2)C1` (some centres undefined), for which the normalised cell number stood at 0.2.

With `CC1=C(C(=O)O)N2C(=O)[C@@H](NC(=O)C(N)c3ccccc3)[C@H]2SC1` (some centres undefined), the normalised cell number was determined as 1.23. `C=CC[C@@H]1/C=C(\C)C[C@H](C)C[C@H](OC)[C@H]2O[C@@](O)(C(=O)C(=O)N3CCCC[C@H]3C(=O)O[C@H](/C(C)=C/[C@@H]3CC[C@@H](O)[C@H](OC)C3)[C@H](C)[C@@H](O)CC1=O)[C@H](C)C[C@@H]2OC` came in with a normalised cell number of 0.91. The molecule `CC(C)(CO)C(O)C(=O)NCCC(=O)NCCSSCCNC(=O)CCNC(=O)C(O)C(C)(C)CO` (centres undefined) registered a normalised cell number of 0.8. As for `N#CC(c1ccc(Cl)cc1)c1c(Cl)cc(-n2ncc(=O)[nH]c2=O)cc1Cl` (centres undefined), the normalised cell number was determined as 0.86.

For the molecule `Cc1cc(=O)c(C(=O)N[C@@H](C(=O)N[C@@H]2C(=O)N3C(C(=O)O)=C(CSc4nnnn4C)CSC23)c2ccc(O)cc2)c[nH]1` (some centres undefined), the normalised cell number was found to be 1.12. In turn, `CC(C)NC[C@H](O)COc1cccc2ccccc12` registered a normalised cell number of 1.37.

Take `COc1ccc(C2Sc3ccccc3N(CCN(C)C)C(=O)C2OC(C)=O)cc1` (centres undefined): the normalised cell number is 1.22.

In turn, `Clc1ccc(CCC(Cn2ccnc2)Sc2c(Cl)cccc2Cl)cc1` (centres undefined) came in with a normalised cell number of 1.06. The molecule `COc1ccc2nc3cc(Cl)ccc3c(Nc3cc(CN4CCCC4)c(O)c(CN4CCCC4)c3)c2n1` showed a normalised cell number of 0.98. Same read-out and setting: to `CC(=O)NC(CS)C(=O)O` (centres undefined) belongs 1.36; to `C[C@]12CCC3c4ccc(O)cc4CCC3C1CCC2=O` (some centres undefined), 0.99.

The values are drawn from PubChem BioAssay.
